# Laboratory results as given in PubChem BioAssay AID2283227 (EPA ToxCast).
# Inconclusive results are not listed. Activity calls are given as the source filed them. The calls were made as follows: active = hit-call score of the fitted dose curve at least 0.9, where 1 is the maximum; inconclusive = response in the unintended direction; inactive = score below 0.9.
# Test system: pig Methylenetetrahydrofolate Reductase (MTHFR), gene 397180
# Assay: NVS_ENZ_pMTHFR: NovaScreen (NVS) Enzymatic Assay for pig Methylenetetrahydrofolate Reductase (MTHFR)
# Procedure: NVS_ENZ_pMTHFR is a biochemical, single-readout assay that uses extracted gene-proteins from Porcine kidney in a tissue-based cell-free assay. Measurements were taken 1 hour after chemical dosing in a 96-well plate.NVS_ENZ_pMTHFR is one of one assay component(s) measured or calculated from the NVS_ENZ_pMTHFR assay. It is designed to make measurements of enzyme activity, a form of enzyme reporter, as detected with scintillation counting signals by Lysate-based radiodetection technology.Data from the assay component NVS_ENZ_pMTHFR was analyzed into 1 assay endpoint. This assay endpoint, NVS_ENZ_pMTHFR, was analyzed in the positive analysis fitting direction relative to DMSO as the negative control and baseline of activity. Using a type of enzyme reporter, loss-of-signal activity can be used to understand changes in the enzymatic activity as they relate to the gene MTHFR. Furthermore, this assay endpoint can be referred to as a primary readout, because this […] where this one serves a enzymatic activity function. To generalize the intended target to other relatable targets, this assay endpoint is annotated to the oxidoreductase intended target family, where the subfamily is methylenetetrahydrofolate reductase.
# Binding assays used specific radioligands (tritiated, iodinated) with non-radioactive competitive displacement ligands in agonist or antagonist protocols (as indicated) and various reference compounds and inhibitors to titrate specific binding to receptors and transporters. Most enzyme assays (CYPs, kinases, phosphatases, proteases, HDACs) used recombinant protein and specific substrates (fluorescence mostly, some colorimetric and radioactive) and inhibitors, followed by a biochemical separation of substrate and product. All assays for the biochemical HTS were initially run in duplicate at a single concentration (10 uM for CYP450 assays and 25 uM for all others). Assay-chemical combinations meeting a pre-defined threshold (e.g., 30% inhibition and other criteria defined below) were then run in singleton concentration-response format with maximum concentration of 20 uM for CYPs and 50 uM for all others. Each assay was run with positive and negative controls, and concurrent controls on every plate. The follow-up (secondary) screen tested active chemical-pairs in concentration series, as well as a few additional assays not tested in the primary screen, some selected negative inactives, and several cases re-run in the concentration series for confirmatory purposes.
SMILES,outcome,AC50
CC(=NC#N)N(C)Cc1ccc(Cl)nc1,inactive,
COP(=O)(OC)OC=C(Cl)Cl,inactive,
CCCCOCN(C(=O)CCl)c1c(CC)cccc1CC,inactive,
COc1nc(C)nc(NC(=O)NS(=O)(=O)c2ccccc2Cl)n1,inactive,
CN(C)c1nc(=O)n(C2CCCCC2)c(=O)n1C,inactive,
CCc1cccc(CC)c1N(COC)C(=O)CCl,inactive,
COC(=O)c1c(C(F)F)nc(C(F)(F)F)c(C2=NCCS2)c1CC(C)C,,6.46 µM (active)
CCCCOC(=O)c1ccccc1C(=O)O,inactive,
N#Cc1c[nH]cc1-c1cccc2c1OC(F)(F)O2,inactive,
CC(C)(C)C(=O)C(Oc1ccc(Cl)cc1)n1cncn1 (stereo unspecified),inactive,
CC(C)Oc1cc(-n2nc(C(C)(C)C)oc2=O)c(Cl)cc1Cl,inactive,
